The full ranking holds about 68,000 sequences; the median of “fluorescence intensity (a.u.)” is about 9,100, and the highest 2% start at about 16,000. Shown is part of a subset that was picked to be rich in the highest values.
target: OsWRKY34 (Oryza sativa, UniProt Q0JBA9 1-250); assay: protein-binding microarray (RPBM); PBS, 2% BSA, 51.3 ng/ul salmon testes DNA, 50 uM zinc acetate, 200 nM TF, 25 C, 1 h; high values mean tight binding; conditions: protein: recombinant; tags: N-terminal polyhistidine and DsRed monomer fusion (pET32a); label: CyDye5-dUTP incorporated in the synthesized complementary strand; 3' TTTTT single-stranded linker to array surface; dsDNA, one strand shown
Sequence (Q0JBA9 entry or part of it): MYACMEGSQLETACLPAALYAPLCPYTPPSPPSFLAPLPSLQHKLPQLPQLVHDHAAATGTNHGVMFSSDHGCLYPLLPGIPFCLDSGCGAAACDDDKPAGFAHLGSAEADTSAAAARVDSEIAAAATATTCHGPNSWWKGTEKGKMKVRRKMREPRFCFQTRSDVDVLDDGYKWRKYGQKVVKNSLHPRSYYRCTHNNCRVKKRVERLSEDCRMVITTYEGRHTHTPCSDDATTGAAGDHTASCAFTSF
How it was run: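 An Axon 4000B scanner gave the binding signal as per-feature fluorescence intensity in arbitrary units. This followed washing of a custom Agilent array that had been incubated for 1 h at 25 °C with 200 nM protein in PBS, 2% BSA, salmon testes DNA and 50 µM zinc acetate. The proteins were transcription factors fused at the N-terminus to polyhistidine and DsRed, expressed in E. coli BL21-CodonPlus and purified on Ni–NTA.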

| Sequence | binding signal |
| --- | --- |
| TTTGTGTGTGTGTTGTTGGTCGGGTGGGGTCGCCGGCGCCCGGAGTCACCTAGTGCAG | 20100 fluorescence intensity (a.u.) |
| GCTGACTTCATCTTCATTTTAATATATCTCAAACACCACGCGGAGTCACCTAGTGCAG | 10200 fluorescence intensity (a.u.) |
| AAATATTTGACGCCGTTGACTTTTTTAAATATGTTTAACCCGGAGTCACCTAGTGCAG | 27200 fluorescence intensity (a.u.) |
| CTTACTACCTCCGTATTTTAGTGTATGATGCCGTTGACTTCGGAGTCACCTAGTGCAG | 14500 fluorescence intensity (a.u.) |
| CGTTGACTTTTTTTCAACGTTTAATAATTTATCTTATTCACGGAGTCACCTAGTGCAG | 12900 fluorescence intensity (a.u.) |
| AATGTATGATGCCGTTGACTTTTCGACTAACGTTTGACCACGGAGTCACCTAGTGCAG | 29200 fluorescence intensity (a.u.) |
| CTCTTCTCCTCCAAGGATGGGGAGGTGGGGATGGTGGGGACGGAGTCACCTAGTGCAG | 19400 fluorescence intensity (a.u.) |
| AAACAGAGGTTTTTCTCCTGTACATGTGTCCCATGCCAACCGGAGTCACCTAGTGCAG | 9880 fluorescence intensity (a.u.) |
| CCCCTATTTAGCCGCGCCATTTTCCCCTCGCTAGCTGTGTCGGAGTCACCTAGTGCAG | 8400 fluorescence intensity (a.u.) |
| TGGAGGGGAGTGGGATCGCGATCACGGGTGGGGCGTCGGACGGAGTCACCTAGTGCAG | 13100 fluorescence intensity (a.u.) |
| TGGGGATGGCGGAGGTTAGCGGCGCGCTTTTTTTTCTATTCGGAGTCACCTAGTGCAG | 14500 fluorescence intensity (a.u.) |
| GAAAACCTAGGGTTAGGTTTGGTGGGGTTGGCAGCTTTCGCGGAGTCACCTAGTGCAG | 16400 fluorescence intensity (a.u.) |
| CGTGGTAATTTTTATTGGTAAGTGGTGGTGAAGTGGGTGACGGAGTCACCTAGTGCAG | 8300 fluorescence intensity (a.u.) |
| TTTGACGCTGTTGACTTTTTTTAACATGTTTGACTGTTCGCGGAGTCACCTAGTGCAG | 32700 fluorescence intensity (a.u.) |
| TATATATTGTTTTTTTTTACGTTGTTGGTTCCGGATGTGACGGAGTCACCTAGTGCAG | 9930 fluorescence intensity (a.u.) |
| GGGTGGCGTCCTGTTGTCATCTTTTATCCCTCTTGAATTCCGGAGTCACCTAGTGCAG | 21500 fluorescence intensity (a.u.) |
| GTGGGCGTGGGCCCCGCGTCCTGTGGTGGTGGTGGGTGCTCGGAGTCACCTAGTGCAG | 9200 fluorescence intensity (a.u.) |
| AACGGTCAAATATGTGCTAAAAAGTCAACGGTGTCAAATACGGAGTCACCTAGTGCAG | 11300 fluorescence intensity (a.u.) |
| GGAGTATATAAATATATATATTAAATACAACTCTAGACTACGGAGTCACCTAGTGCAG | 26700 fluorescence intensity (a.u.) |
| CGATCAACGTTTGACTATTTGTTTTATTCAAAATTTTTGTCGGAGTCACCTAGTGCAG | 9460 fluorescence intensity (a.u.) |
| ATGGTGGGTCTTTTGCTTCTATCTTCTTCTATGCATGAAACGGAGTCACCTAGTGCAG | 10400 fluorescence intensity (a.u.) |
| ACCTTGGACAACTGACTTCTCTACAGACATTAACCTTTTTCGGAGTCACCTAGTGCAG | 8730 fluorescence intensity (a.u.) |
| TGTTATTATGTTTCAGGAATACTTCCTCTGGTTATAAATACGGAGTCACCTAGTGCAG | 9850 fluorescence intensity (a.u.) |
| CAGTGCGTATTTGCAATATATATATATAGGAAAGTTTCTTCGGAGTCACCTAGTGCAG | 9390 fluorescence intensity (a.u.) |
| CTTTCCATGGTTTTTGCTCCCGCAGCCCGGGCCACTGCCCCGGAGTCACCTAGTGCAG | 11600 fluorescence intensity (a.u.) |
| CCATTAAAGCCAAGCCACTGTCCTTGTCCATCTTTGTCCACGGAGTCACCTAGTGCAG | 8190 fluorescence intensity (a.u.) |
| CGGAGGGGTTGGGCTTGCGGGCGGCGTGTACCTTGTGCACCGGAGTCACCTAGTGCAG | 9410 fluorescence intensity (a.u.) |

| Sequence | binding signal |
| --- | --- |
| TTTCATGTCGCTCCTTGTCGTTGCTGCTCTTTGGGTGCAACGGAGTCACCTAGTGCAG | 11100 fluorescence intensity (a.u.) |
| GGTGTCTTGATTGATATGATTTAAATTATTCTTGGTCTTGCGGAGTCACCTAGTGCAG | 9570 fluorescence intensity (a.u.) |
| TCTCTCTCTCTCTCCTCTGCATCCGCGCGCATTGCTCGATCGGAGTCACCTAGTGCAG | 9000 fluorescence intensity (a.u.) |
| CCTCTCCTAGGTTAAGTTTTTTTGGGGCGAAGGGAGTATTCGGAGTCACCTAGTGCAG | 8120 fluorescence intensity (a.u.) |
| GGCGGGGCGGCGGAGGTGGTGGTGGGGAGGGCGAGAGATGCGGAGTCACCTAGTGCAG | 23400 fluorescence intensity (a.u.) |
| GATTATTTGCTTTACGGTTTTTTAAAAAAATTTCTTCATACGGAGTCACCTAGTGCAG | 9590 fluorescence intensity (a.u.) |
| GAAGGGTGGGAGGGGAAGGGGAGGACGAGCGGGCGGACGGCGGAGTCACCTAGTGCAG | 11500 fluorescence intensity (a.u.) |
| AGGCTTCCAATCTTGTGCTAATCTGCTGGTGAAGTATATGCGGAGTCACCTAGTGCAG | 8480 fluorescence intensity (a.u.) |
| GTGGGTGTTTGCGAGCTTTTGTTCGTATGCTTTTTTACTTCGGAGTCACCTAGTGCAG | 9960 fluorescence intensity (a.u.) |
| TGCTTCTTGGACATCGCATCATATTTAAGCATGTTTTCCTCGGAGTCACCTAGTGCAG | 10500 fluorescence intensity (a.u.) |
| GAGTGCCTATTCAATTGCCTTTTGTTTGTCAACGTTTCTCCGGAGTCACCTAGTGCAG | 8080 fluorescence intensity (a.u.) |
| ACAAATGGTCAAACGTTGATAAAAAAGTCAACGGCGTCATCGGAGTCACCTAGTGCAG | 20600 fluorescence intensity (a.u.) |
| GTTTGTCCCTTTTGACATATGAACTCTTCTCCATGATTTCCGGAGTCACCTAGTGCAG | 8060 fluorescence intensity (a.u.) |
| TTTCATCGTTTAGTGTCTTACTCCCTTTCCGATGGTCAACCGGAGTCACCTAGTGCAG | 9340 fluorescence intensity (a.u.) |
| TTTATTTCCTAGATTAATTCTGATATGTTTCTATGTTTTACGGAGTCACCTAGTGCAG | 9260 fluorescence intensity (a.u.) |
| TTCGGGGAGGGTTTTCGGGGACAGCAGCTGCGGGCTTAAACGGAGTCACCTAGTGCAG | 18700 fluorescence intensity (a.u.) |
| ACTGAGTACTGTTCGGTTGGGTCTGGCATCGGATGTTTCCCGGAGTCACCTAGTGCAG | 8340 fluorescence intensity (a.u.) |
| GGCTTGATTTCTTCTTTTTTCTAATTTTCATATGGCTATTCGGAGTCACCTAGTGCAG | 9800 fluorescence intensity (a.u.) |
| GGGGCTAGGGTTTGGGTGGGATCTCAGCCGTCGGATCTGACGGAGTCACCTAGTGCAG | 17000 fluorescence intensity (a.u.) |
| TTTGACGCCGTTGACTTTTTTAAACATGCTTGATCATTCACGGAGTCACCTAGTGCAG | 13700 fluorescence intensity (a.u.) |
| CTTTCTTTGACTGTTGCCTTTTATTTTGTGCAGGTTGTATCGGAGTCACCTAGTGCAG | 11300 fluorescence intensity (a.u.) |
| GGTGGCGGGGCATCTCGCCGCCGACGGCTCGAGGAGGAAACGGAGTCACCTAGTGCAG | 18400 fluorescence intensity (a.u.) |
| ACCCATTACAACCCTGTAGTACATGCCACACCGTTTGACACGGAGTCACCTAGTGCAG | 10800 fluorescence intensity (a.u.) |
| CGTCTCGTGTCTTCTCGTCTCGACCCATCCATCCATCCCACGGAGTCACCTAGTGCAG | 8570 fluorescence intensity (a.u.) |
| TCCTCGCGACCTTAATTTACTCCTCCAATGGCCGCCGCTGCGGAGTCACCTAGTGCAG | 8600 fluorescence intensity (a.u.) |
| CGTGCCGCCGCCGCCGCCGCCATCCTCCGGCAACAACGGCCGGAGTCACCTAGTGCAG | 9650 fluorescence intensity (a.u.) |
| ACATCCATCCACTCAACCCATTCTACCGTATTAAGCCAATCGGAGTCACCTAGTGCAG | 8192 fluorescence intensity (a.u.) |
